According to publication PMC7862700, “An all-to-all approach to the identification of sequence-specific readers for epigenetic DNA modifications on cytosine”:

Columns and labels:
Assay in all cases: DAPPL (digital affinity profiling via proximity ligation, sequencing); 10 mM Tris-HCl pH 7.5, 50 mM NaCl, 1 mM DTT, 4% glycerol, room temperature, 30 min; GST-TFs on glutathione beads, 16-mer random dsDNA library, 0.1% formaldehyde crosslink after washing; high values mean tight binding
FLI1 = molecular target: T1, FLI1 (Homo sapiens, UniProt Q01543 1-452); conditions: protein: recombinant; tags: N-terminal GST; dsDNA, one strand shown
T1 sequence: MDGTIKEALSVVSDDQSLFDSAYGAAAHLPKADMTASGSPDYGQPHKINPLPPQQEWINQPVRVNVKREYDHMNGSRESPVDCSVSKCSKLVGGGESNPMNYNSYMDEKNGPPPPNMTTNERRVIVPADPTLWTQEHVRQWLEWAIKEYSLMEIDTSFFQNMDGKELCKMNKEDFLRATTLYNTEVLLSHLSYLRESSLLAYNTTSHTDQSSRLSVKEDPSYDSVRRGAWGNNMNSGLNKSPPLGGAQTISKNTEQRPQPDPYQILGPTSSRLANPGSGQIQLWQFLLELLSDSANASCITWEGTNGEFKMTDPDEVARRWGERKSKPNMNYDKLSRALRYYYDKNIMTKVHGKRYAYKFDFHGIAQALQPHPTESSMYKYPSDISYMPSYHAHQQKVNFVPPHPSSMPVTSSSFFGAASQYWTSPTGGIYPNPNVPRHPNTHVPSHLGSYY
Outline: (§1)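 Beads coated with glutathione captured GST-fused human transcription factors that had been expressed in yeast, and the factors were then given DNA barcodes and pooled with a tag-only sample. The pools were incubated with 200 nmole of a random double-stranded 16-mer DNA library in Tris/NaCl/DTT/glycerol buffer for 30 min at room temperature, washed, crosslinked with 0.1% formaldehyde and proximity-ligated with BsaI/T4 ligase at 37 °C for 1 h. PCR amplification and Illumina NextSeq500 sequencing came last. Binding signal is each hexamer's read frequency for a factor divided by its frequency for the tag-only sample.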

ELK1 = molecular target: T2, ELK1 (Homo sapiens, UniProt P19419 1-428); conditions: protein: recombinant; tags: N-terminal GST; dsDNA, one strand shown
T2 sequence: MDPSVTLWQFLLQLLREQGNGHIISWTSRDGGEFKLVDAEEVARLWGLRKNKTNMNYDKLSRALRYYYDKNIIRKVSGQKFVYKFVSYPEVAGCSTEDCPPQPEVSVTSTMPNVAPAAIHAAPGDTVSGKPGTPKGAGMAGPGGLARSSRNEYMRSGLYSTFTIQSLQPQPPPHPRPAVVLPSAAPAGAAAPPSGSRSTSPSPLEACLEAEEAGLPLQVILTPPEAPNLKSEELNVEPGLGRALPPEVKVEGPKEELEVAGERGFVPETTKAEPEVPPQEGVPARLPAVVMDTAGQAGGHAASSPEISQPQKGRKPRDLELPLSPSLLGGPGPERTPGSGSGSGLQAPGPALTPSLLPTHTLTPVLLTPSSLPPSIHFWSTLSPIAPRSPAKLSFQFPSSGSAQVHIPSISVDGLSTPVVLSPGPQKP
Outline: as §1

GABPA = molecular target: T3, GABPA (Homo sapiens, UniProt Q06546 1-454); conditions: protein: recombinant; tags: N-terminal GST; dsDNA, one strand shown
T3 sequence: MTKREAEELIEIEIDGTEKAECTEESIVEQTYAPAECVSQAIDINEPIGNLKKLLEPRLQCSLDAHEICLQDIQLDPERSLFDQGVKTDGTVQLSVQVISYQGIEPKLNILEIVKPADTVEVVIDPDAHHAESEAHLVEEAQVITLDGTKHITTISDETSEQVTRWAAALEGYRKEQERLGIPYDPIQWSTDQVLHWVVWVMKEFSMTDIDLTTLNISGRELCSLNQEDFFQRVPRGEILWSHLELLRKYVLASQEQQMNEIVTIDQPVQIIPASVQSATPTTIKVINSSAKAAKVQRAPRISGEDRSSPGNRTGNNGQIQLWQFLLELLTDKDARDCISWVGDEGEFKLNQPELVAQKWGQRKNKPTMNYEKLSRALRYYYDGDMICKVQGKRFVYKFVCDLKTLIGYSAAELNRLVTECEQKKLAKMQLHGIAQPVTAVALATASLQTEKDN
Outline: as §1

ERG = molecular target: T4, ERG (Homo sapiens, UniProt P11308 1-479); conditions: protein: recombinant; tags: N-terminal GST; dsDNA, one strand shown
T4 sequence: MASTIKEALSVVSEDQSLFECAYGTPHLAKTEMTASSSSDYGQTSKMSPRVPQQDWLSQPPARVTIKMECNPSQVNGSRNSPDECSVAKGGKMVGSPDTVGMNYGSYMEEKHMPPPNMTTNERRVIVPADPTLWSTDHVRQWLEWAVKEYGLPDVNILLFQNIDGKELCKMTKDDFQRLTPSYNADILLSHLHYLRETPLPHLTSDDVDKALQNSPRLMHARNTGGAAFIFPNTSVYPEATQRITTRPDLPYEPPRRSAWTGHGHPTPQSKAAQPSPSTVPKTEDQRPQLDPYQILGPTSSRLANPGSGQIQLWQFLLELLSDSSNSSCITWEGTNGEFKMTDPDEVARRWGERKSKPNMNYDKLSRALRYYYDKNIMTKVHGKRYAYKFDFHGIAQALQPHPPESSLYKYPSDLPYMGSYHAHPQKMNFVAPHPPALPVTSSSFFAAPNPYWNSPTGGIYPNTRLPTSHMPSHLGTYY
Outline: as §1

ELF1 = ELF1 (Homo sapiens, UniProt P32519 1-619); conditions: protein: recombinant; tags: N-terminal GST; dsDNA, one strand shown
ELF1, sequence (P32519 whole entry): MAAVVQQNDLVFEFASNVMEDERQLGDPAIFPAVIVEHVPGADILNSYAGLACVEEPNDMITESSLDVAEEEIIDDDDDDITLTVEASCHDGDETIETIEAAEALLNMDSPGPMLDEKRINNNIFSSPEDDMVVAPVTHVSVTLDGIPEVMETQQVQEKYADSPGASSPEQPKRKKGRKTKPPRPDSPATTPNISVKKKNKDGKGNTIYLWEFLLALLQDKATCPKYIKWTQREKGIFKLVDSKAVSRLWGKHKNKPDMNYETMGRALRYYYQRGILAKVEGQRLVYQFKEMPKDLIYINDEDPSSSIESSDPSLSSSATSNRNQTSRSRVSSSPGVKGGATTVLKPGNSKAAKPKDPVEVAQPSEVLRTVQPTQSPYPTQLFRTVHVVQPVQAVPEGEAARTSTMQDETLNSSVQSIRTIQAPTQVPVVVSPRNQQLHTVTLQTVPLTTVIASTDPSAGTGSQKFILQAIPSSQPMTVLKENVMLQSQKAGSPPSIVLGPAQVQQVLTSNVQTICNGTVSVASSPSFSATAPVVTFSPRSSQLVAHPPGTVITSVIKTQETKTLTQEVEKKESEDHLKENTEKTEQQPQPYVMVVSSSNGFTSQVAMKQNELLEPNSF
Outline: as §1

EHF = molecular target: T5, EHF (Homo sapiens, UniProt Q9NZC4 1-300); conditions: protein: recombinant; tags: N-terminal GST; dsDNA, one strand shown
T5 sequence: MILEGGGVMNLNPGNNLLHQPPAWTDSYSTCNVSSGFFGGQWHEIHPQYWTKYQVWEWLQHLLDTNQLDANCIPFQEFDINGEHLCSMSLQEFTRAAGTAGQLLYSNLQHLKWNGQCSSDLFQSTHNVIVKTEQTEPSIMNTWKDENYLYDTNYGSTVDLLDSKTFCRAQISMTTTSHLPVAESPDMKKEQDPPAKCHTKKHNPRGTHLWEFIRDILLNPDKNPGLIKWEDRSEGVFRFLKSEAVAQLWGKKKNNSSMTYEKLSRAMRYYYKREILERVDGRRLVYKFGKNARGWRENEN
Outline: as §1

SPI1 = SPI1 (Homo sapiens, UniProt P17947 1-270); conditions: protein: recombinant; tags: N-terminal GST; dsDNA, one strand shown
Outline: as §1

SPIB = SPIB (Homo sapiens, UniProt Q01892 1-262); conditions: protein: recombinant; tags: N-terminal GST; dsDNA, one strand shown
SPIB, sequence (Q01892 whole entry): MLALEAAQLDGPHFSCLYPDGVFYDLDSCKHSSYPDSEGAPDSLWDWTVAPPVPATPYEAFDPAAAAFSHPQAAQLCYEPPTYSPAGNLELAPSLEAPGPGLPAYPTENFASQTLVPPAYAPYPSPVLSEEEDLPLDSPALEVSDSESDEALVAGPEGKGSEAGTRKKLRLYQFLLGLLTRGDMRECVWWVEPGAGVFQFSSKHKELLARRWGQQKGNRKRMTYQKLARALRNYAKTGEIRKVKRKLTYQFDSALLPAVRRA
Outline: as §1

ELK3 = molecular target: T6, ELK3 (Homo sapiens, UniProt P41970 1-407); conditions: protein: recombinant; tags: N-terminal GST; dsDNA, one strand shown
T6 sequence: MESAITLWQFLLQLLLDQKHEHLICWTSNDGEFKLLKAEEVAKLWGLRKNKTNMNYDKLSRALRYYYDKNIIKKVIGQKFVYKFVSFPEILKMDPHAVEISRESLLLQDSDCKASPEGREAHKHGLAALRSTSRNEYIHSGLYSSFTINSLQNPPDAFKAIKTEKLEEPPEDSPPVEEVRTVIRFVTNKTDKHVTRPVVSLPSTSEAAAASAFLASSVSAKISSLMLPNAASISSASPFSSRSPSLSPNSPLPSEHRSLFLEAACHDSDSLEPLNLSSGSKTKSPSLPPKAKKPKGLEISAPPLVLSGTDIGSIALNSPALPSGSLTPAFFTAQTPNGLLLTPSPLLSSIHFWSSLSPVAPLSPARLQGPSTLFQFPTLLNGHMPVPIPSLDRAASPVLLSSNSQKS
Outline: as §1

FEV = molecular target: T7, FEV (Homo sapiens, UniProt Q99581 1-238); conditions: protein: recombinant; tags: N-terminal GST; dsDNA, one strand shown
T7 sequence: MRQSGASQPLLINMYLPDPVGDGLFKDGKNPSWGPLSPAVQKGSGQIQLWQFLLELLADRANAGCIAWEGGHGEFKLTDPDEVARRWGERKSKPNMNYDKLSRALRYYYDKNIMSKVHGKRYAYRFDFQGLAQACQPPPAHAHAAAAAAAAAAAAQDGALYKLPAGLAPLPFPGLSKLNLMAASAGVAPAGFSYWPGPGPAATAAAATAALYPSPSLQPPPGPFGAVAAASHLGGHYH
Outline: as §1

ETV5 = ETV5 (Homo sapiens, UniProt P41161 1-510); conditions: protein: recombinant; tags: N-terminal GST; dsDNA, one strand shown
ETV5, sequence (P41161 whole entry): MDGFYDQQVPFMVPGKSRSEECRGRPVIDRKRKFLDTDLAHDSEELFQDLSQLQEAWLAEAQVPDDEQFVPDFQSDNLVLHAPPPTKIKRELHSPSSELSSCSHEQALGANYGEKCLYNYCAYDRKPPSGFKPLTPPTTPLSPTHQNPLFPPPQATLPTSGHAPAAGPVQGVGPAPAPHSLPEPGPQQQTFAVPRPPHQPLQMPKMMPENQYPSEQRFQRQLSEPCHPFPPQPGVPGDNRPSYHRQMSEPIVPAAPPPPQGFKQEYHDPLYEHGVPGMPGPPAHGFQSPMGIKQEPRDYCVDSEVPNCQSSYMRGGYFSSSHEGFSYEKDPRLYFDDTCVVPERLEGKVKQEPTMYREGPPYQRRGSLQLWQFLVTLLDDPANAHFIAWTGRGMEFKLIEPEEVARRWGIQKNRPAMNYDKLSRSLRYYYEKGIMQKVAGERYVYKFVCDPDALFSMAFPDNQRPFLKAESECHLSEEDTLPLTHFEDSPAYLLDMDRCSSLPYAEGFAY
Outline: as §1

HSF1 = HSF1 (Homo sapiens, UniProt Q00613 1-529); conditions: protein: recombinant; tags: N-terminal GST; chain copies: 3; dsDNA, one strand shown
HSF1, sequence (Q00613 whole entry): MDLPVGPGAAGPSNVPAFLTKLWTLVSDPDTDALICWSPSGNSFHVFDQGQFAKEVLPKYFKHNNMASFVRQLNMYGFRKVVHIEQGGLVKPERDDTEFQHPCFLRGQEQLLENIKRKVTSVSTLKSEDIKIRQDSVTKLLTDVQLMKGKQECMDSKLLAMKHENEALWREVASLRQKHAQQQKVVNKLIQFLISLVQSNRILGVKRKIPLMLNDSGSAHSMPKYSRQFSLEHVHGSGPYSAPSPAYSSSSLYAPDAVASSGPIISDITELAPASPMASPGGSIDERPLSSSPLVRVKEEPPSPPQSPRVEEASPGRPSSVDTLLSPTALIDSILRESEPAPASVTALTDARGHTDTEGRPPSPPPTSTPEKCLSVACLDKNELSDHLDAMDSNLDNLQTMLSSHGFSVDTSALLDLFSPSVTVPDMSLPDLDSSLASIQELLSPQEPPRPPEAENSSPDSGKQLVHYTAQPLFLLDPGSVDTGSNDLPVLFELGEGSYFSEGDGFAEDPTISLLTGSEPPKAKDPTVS
Outline: as §1

SPIC = molecular target: T8, SPIC (Homo sapiens, UniProt Q8N5J4 1-248); conditions: protein: recombinant; tags: N-terminal GST; dsDNA, one strand shown
T8 sequence: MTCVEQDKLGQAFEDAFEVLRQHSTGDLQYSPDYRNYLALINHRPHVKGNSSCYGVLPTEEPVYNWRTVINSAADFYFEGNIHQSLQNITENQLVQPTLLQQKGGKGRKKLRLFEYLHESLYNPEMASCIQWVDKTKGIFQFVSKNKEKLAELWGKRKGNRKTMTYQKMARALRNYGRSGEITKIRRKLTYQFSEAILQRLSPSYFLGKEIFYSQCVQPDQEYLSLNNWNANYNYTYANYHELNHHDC
Outline: as §1

ELF4 = ELF4 (Homo sapiens, UniProt Q99607 1-663); conditions: protein: recombinant; tags: N-terminal GST; dsDNA, one strand shown
ELF4, sequence (Q99607 whole entry): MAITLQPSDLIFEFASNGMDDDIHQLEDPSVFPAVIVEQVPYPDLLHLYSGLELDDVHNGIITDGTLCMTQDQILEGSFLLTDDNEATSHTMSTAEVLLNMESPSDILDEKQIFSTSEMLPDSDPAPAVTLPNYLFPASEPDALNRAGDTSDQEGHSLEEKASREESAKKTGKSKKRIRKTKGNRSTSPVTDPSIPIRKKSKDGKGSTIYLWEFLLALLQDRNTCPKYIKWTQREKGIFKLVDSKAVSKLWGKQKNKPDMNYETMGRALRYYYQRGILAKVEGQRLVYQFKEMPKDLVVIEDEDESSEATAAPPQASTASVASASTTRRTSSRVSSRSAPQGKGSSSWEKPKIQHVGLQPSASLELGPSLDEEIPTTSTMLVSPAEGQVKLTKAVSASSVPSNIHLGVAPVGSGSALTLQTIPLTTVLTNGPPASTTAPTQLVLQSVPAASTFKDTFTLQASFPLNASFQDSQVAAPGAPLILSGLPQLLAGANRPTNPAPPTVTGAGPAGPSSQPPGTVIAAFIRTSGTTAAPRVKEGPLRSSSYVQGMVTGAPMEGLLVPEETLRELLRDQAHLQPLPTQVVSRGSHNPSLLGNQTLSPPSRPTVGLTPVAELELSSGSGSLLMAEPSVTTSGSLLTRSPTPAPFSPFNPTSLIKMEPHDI
Outline: as §1

ELK4 = molecular target: T9, ELK4 (Homo sapiens, UniProt P28324-2 1-405); conditions: protein: recombinant; tags: N-terminal GST; dsDNA, one strand shown
T9 sequence: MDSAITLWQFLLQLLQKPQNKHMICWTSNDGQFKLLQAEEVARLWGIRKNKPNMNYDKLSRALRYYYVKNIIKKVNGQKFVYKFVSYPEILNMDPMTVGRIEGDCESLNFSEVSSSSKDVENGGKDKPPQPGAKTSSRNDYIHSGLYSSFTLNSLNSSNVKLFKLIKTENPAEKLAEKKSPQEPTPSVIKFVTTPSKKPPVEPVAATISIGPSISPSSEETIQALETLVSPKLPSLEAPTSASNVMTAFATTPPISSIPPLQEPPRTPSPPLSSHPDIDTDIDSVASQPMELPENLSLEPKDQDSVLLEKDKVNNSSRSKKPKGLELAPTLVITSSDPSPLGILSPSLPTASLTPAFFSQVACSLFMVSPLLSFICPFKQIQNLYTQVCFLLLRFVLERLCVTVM
Outline: as §1

ETV2 = molecular target: T10, ETV2 (Homo sapiens, UniProt O00321 1-342); conditions: protein: recombinant; tags: N-terminal GST; dsDNA, one strand shown
T10 sequence: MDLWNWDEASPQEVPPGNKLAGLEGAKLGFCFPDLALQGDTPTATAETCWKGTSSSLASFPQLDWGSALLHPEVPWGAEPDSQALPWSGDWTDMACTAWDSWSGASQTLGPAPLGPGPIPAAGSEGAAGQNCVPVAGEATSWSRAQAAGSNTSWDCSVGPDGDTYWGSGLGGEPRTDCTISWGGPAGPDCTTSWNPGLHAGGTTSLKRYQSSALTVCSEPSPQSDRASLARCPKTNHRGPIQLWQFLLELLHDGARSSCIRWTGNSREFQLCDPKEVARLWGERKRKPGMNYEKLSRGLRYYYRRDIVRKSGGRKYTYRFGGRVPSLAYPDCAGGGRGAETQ
Outline: as §1

ELF3 = molecular target: T11, ELF3 (Homo sapiens, UniProt P78545 1-371); conditions: protein: recombinant; tags: N-terminal GST; dsDNA, one strand shown
T11 sequence: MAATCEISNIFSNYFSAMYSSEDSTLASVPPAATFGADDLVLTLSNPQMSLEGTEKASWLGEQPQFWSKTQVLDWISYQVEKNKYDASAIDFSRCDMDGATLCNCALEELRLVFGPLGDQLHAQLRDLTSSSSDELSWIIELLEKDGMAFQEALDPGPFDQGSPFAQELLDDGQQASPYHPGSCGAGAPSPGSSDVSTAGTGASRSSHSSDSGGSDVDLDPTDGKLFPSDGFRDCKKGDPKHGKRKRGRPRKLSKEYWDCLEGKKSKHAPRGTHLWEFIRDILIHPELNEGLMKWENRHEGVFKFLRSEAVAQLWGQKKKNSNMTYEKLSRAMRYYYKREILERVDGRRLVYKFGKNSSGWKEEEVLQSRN
Outline: as §1

CRX = CRX (Homo sapiens, UniProt O43186 1-299); conditions: protein: recombinant; tags: N-terminal GST; dsDNA, one strand shown
CRX, sequence (O43186 whole entry): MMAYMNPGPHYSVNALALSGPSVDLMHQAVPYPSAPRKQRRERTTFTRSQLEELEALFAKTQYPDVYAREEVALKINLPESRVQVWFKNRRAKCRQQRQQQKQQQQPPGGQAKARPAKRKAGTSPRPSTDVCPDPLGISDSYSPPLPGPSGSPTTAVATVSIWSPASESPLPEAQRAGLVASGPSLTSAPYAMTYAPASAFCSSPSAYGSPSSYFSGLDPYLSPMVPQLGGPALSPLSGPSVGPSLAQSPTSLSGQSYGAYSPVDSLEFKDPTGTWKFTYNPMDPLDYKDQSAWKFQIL
Outline: as §1

ETV1 = ETV1 (Homo sapiens, UniProt P50549 1-477); conditions: protein: recombinant; tags: N-terminal GST; dsDNA, one strand shown
ETV1, sequence (P50549 whole entry): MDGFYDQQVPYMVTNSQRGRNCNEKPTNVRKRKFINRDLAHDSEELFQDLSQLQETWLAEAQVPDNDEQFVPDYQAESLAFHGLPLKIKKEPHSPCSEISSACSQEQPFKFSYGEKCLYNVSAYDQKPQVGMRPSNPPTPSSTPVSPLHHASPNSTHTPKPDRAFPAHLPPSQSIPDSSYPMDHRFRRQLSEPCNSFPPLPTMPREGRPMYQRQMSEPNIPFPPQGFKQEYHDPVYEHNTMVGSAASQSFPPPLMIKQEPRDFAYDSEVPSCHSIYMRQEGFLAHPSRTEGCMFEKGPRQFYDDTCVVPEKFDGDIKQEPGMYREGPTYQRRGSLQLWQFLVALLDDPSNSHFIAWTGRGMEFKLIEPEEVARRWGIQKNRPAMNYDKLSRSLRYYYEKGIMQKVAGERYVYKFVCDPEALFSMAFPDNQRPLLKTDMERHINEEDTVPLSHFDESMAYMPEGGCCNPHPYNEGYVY
Outline: as §1

Sequence: GAATAA
- binding signal (FLI1): 1.01 fold enrichment (6-mer frequency, TF over GST control)
- binding signal (ELK1): 1.08 fold enrichment (6-mer frequency, TF over GST control)
- binding signal (GABPA): 1.07 fold enrichment (6-mer frequency, TF over GST control)
- binding signal (ERG): 1.06 fold enrichment (6-mer frequency, TF over GST control)
- binding signal (ELF1): 1.09 fold enrichment (6-mer frequency, TF over GST control)
- binding signal (EHF): 1.09 fold enrichment (6-mer frequency, TF over GST control)
- binding signal (SPI1): 1.03 fold enrichment (6-mer frequency, TF over GST control)
- binding signal (SPIB): 1.11 fold enrichment (6-mer frequency, TF over GST control)
- binding signal (ELK3): 1.17 fold enrichment (6-mer frequency, TF over GST control)
- binding signal (FEV): 1.08 fold enrichment (6-mer frequency, TF over GST control)
- binding signal (ETV5): 1.09 fold enrichment (6-mer frequency, TF over GST control)
- binding signal (HSF1): 1.62 fold enrichment (6-mer frequency, TF over GST control)
- binding signal (SPIC): 1.17 fold enrichment (6-mer frequency, TF over GST control)
- binding signal (ELF4): 1.13 fold enrichment (6-mer frequency, TF over GST control)
- binding signal (ELK4): 1.04 fold enrichment (6-mer frequency, TF over GST control)
- binding signal (ETV2): 1.13 fold enrichment (6-mer frequency, TF over GST control)
- binding signal (ELF3): 1.12 fold enrichment (6-mer frequency, TF over GST control)
- binding signal (CRX): 1.57 fold enrichment (6-mer frequency, TF over GST control)
- binding signal (ETV1): 1.03 fold enrichment (6-mer frequency, TF over GST control)
